We go through 96 compounds from PubChem BioAssay AID588335 (The Scripps Research Institute Molecular Screening Center, 2011).

Each structure is given as a SMILES string. Screen size: about 360,000 compounds; about 4,500 (1.2%) were called active. This excerpt belongs to a sample that is enriched for actives. Values without a mark were called inactive. No stated cut-off is given here; in the data, active means inhibition above about 30%; inactive means the rest.

A short description of this assay: inhibition of GDH and TPI enzymes – biochemical, absorbance, full deck, artefact control for M. tuberculosis FBA inhibitor project, primary screen (AID 588335).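 Further: 0% = DMSO wells and 100% = wells lacking the enzyme.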 The following applies: GDH-TPI coupled enzyme counterscreen, NADH absorbance; at 4.8 µM; stronger effect = higher value. In general terms: A counterscreen serves to expose hits that act by an unwanted route or on another target.
What is called inhibition is the change of the read-out against control, counted positive when it falls. Turning to `CCOC(=O)C1(Cc2ccccc2C)CCCN(C(=O)c2ccc(COC)o2)C1` (stereo unspecified), the inhibition was 6.53%.

With `CCCC(CCC(=O)OC)(C(=O)OCC)c1csc(N)n1` (stereo unspecified), the inhibition was 13%. `CC(=O)c1ccc(Nc2nc(C(N)c3ccccc3Cl)cs2)cc1` (stereo unspecified): the inhibition is 29.2%. As to `O=C(NCc1cccnc1)c1cc(C2CCCN(C(=O)CCCc3ccccc3)C2)on1` (stereo unspecified), the inhibition was -5.31%.

Turning to `CCOC(=O)c1c(C)n(C)c2ccc(OC)c(NS(=O)(=O)CC)c12`, the inhibition was 2.65%.

For `O=C(CN1CCCCCC1)Nc1c(Cl)cc(Cl)cc1Cl`, the inhibition is 3.42%. In the case of `CCOc1ccccc1NC(=O)C1CCCN(S(=O)(=O)c2ccccc2)C1` (stereo unspecified) it was 11.6%; in that of `Cn1c(=NC(=O)c2cnccn2)sc2ccccc21`, 29.1%.

As to `CC(=O)Nc1nc(C)c(-c2csc(Nc3ccc(S(N)(=O)=O)cc3)n2)s1`, the inhibition was 33.8% (active). With `Cc1cc(OCCCC(=O)NCCN2C(=O)S/C(=C\c3cccnc3)C2=O)ccc1Cl`, the inhibition was 11.2%. On to `COc1ccc(C(=O)CSc2n[nH]c(N)n2)cc1`, for which the inhibition was 4%. As for `CCOc1cc(/C=N/NC(=O)c2cccc(S(=O)(=O)N3CCOCC3)c2)ccc1OCC(=O)N(C)C`, the inhibition is 26.9%.

As to `Cc1c(NC(=O)C(=O)N/N=C/c2cccs2)c(=O)n(-c2ccccc2)n1C`, the inhibition was 6.43%. Consider `Cc1cc(C(=O)N2CCCC2(C)C(=O)O)c(C)o1` (stereo unspecified), for which the inhibition is -1.83%. In the case of `CC1(C(=O)NCc2ccc(F)c(F)c2)Cc2c(-c3ccc4c(c3)OCO4)ccnc2O1` (stereo unspecified) it was 0%; in that of `COc1ccc([C@H]2CC(=O)C=C(/C=C/c3ccc(Cl)cc3)C2)cc1`, 2.59%. In the case of `O=C1N=C(N2CCc3ccccc3C2)S/C1=C\c1ccc(O)cc1` it was 33.1% (active); in that of `COc1cccc(C(=O)N/N=C(\C)c2cccc(NC(=O)c3ccc(F)cc3)c2)c1OC`, -1.01%. In the case of `COc1cc(OC)c(C(=O)NNC(=O)c2ccc(NS(=O)(=O)c3cccs3)cc2)cc1OC` it was 12.8%; in that of `CN(Cc1c(F)cccc1Cl)C(=O)COC(=O)Cn1cnc2ccccc2c1=O`, 7.14%; in that of `O=C(NCC1CCCO1)/C(=C/c1ccc(Cl)cc1)NC(=O)c1ccccc1` (stereo unspecified), 0%.

`Cc1cc(NC(=O)/C=C/C(=O)N(c2ccccc2C)C(C(=O)NC2CCCC2)c2ccc(F)cc2)no1` (stereo unspecified): the inhibition is 15.8%. For the compound `COCCCN(C(=S)Nc1c(C)cc(C)cc1C)C(C)c1ccncc1` (stereo unspecified), the inhibition was -1.1%. In the case of `Cc1cccc(C(=O)OCC(=O)NCC(C)C)c1O` it was 2.88%; in that of `O=C(COc1ccc2oc3c(c2c1)CCCC3)Nc1ccccn1`, -3.77%; in that of `O=C(COc1cc2oc(=O)c3c(c2cc1Cl)CCC3)NCCCN1CCOCC1`, 21.4%. Turning to `CCN(CCn1cccn1)Cc1cn[nH]c1-c1ccc(OC)cc1F`, the inhibition is 0.63%. With `Cc1ccc(NC(=O)/C(=C/c2ccc([N+](=O)[O-])cc2)NC(=O)c2ccccc2)cc1`, the inhibition was 49.4% (active). Take `Cc1[nH]c2ccccc2c1/C=C(/C#N)C(=O)NC(C)C`: the inhibition is 6.92%.

On to `COc1ccc2c(c1)CCc1cn3ncc(C#N)c3nc1-2`, for which the inhibition is 2.17%.

Take `CC(OC(=O)Cc1ccc(F)cc1)C(=O)N1CCc2ccccc21` (stereo unspecified): the inhibition was 3.45%. Regarding `CC1(C)CC(=O)C2=C(C1)Nc1cc(C(=O)c3ccccc3)ccc1NC2c1ccccn1` (stereo unspecified), the inhibition was 32.1% (active).

For `CCC(=O)Oc1cccc(C(=O)Nc2ccc(-c3nnc(-c4ccco4)o3)cc2)c1`, the inhibition was 35.6% (active). Take `Cc1cc(C)nc(NS(=O)(=O)c2ccc(N/C=C\C(=O)c3cccs3)cc2)n1`: the inhibition was 10.6%.

As for `CCn1cc(/C=C(\NC(=O)c2ccc(C)cc2)C(=O)NCCN2CCOCC2)c2ccccc21`, the inhibition is 40.6% (active).

Turning to `CCOc1cc(C2/C(=C(/O)c3ccc(S(=O)(=O)N4CCCCC4)cc3)C(=O)C(=O)N2CCOC)ccc1O` (stereo unspecified), the inhibition is 0.74%. `O=C(NC(=S)Nc1ccccc1C(=O)O)c1ccc(-c2ccc(Br)cc2)o1`: the inhibition was 40.9% (active). In the case of `CC(NCC(=O)Nc1ccccc1C(=O)NC1CC1)c1ccccc1Cl` (stereo unspecified) it was -5.56%; in that of `COc1cccc(N2CCN(C3CC(=O)N(c4ccc(Cl)cc4)C3=O)CC2)c1` (stereo unspecified), -9.65%; in that of `CCOC(=O)N1CCN(C(=O)c2ccc3nc4cc(Cl)ccc4c(=O)n3c2)CC1`, -6.67%. As to `Oc1cccc(CCc2ccccn2)c1`, the inhibition was 7.36%. As for `O=C(ON=C1CCN(S(=O)(=O)c2ccccc2)CC1)c1ccc(Cl)cc1`, the inhibition was 4.57%. Take `O=C(COc1ccc2ccc(=O)oc2c1)NCC(O)c1ccccc1` (stereo unspecified): the inhibition was 7.87%. Regarding `Nc1cc(C(=O)N2CCN(c3ccccc3Cl)CC2)ccc1N1CC2CC(C1)c1cccc(=O)n1C2` (stereo unspecified), the inhibition is 8.04%.

Regarding `COc1ccc(CCC(=O)N2CCN(S(=O)(=O)c3ccc(OC)cc3)CC2)cc1`, the inhibition was 1.81%. For the compound `Cc1ccccc1Nc1scc(-c2ccc(Br)cc2)[n+]1-c1ccccc1C`, the inhibition was -1.89%. In the case of `COCCn1c(C)cc(C(=O)CN2c3cccc4cccc(c34)S2(=O)=O)c1C`, the inhibition is 3.51%.

As to `CCc1ccc(/C=C2\SC(N3CCOCC3)=NC2=O)cc1`, the inhibition is 30.8% (active). For the compound `CC1(C)C[C@H]2C3=CCC4[C@@]5(C)CC[C@H](O)[C@](C)(CO)C5CC[C@@]4(C)[C@]3(C)C[C@@H](O)[C@@]2(CO)[C@@H](O)[C@@H]1O` (stereo partly specified), the inhibition is 8.82%. Take `Cc1ccc(NC2=NC(c3ccccc3)n3c(nc(C)cc3=O)N2)cc1` (stereo unspecified): the inhibition is 4.69%. In the case of `O=C(N/N=C/c1ccco1)c1ccc(C(=O)N/N=C/c2ccco2)o1` it was 47.5% (active); in that of `CSC1=N/C(=C\C=C\c2cccs2)C(=O)S1`, 4.56%. In the case of `Cc1cc(=O)[nH]c(Nc2cccc(Br)c2)n1` it was -6.37%; in that of `CCc1ccc(C(=O)C(C)OC(=O)CN2C(=O)NC3(CCCC3)C2=O)cc1` (stereo unspecified), 6.99%; in that of `CCCCN(CCCC)CCCNC(=O)CN1C(=O)COc2ccc(S(=O)(=O)N3CCC(C)CC3)cc21`, 5.17%. Consider `COc1ccc(-c2nonc2NC(=O)c2oc3ccc(F)cc3c2C)cc1OC`, for which the inhibition was -4.27%. As for `CCOc1ccc(C(C(=O)NCCOC)N(CCOC)C(=O)CCC(=O)Nc2ccccn2)cc1` (stereo unspecified), the inhibition was 5.17%. As to `O=C1COc2ccc(C(=O)COC(=O)c3cccnc3Cl)cc2N1`, the inhibition is 1.57%.

Take `CCNC(=S)N(CCN(CC)CC)Cc1cc2cc3c(cc2[nH]c1=O)OCCO3`: the inhibition was 27.9%. In the case of `COc1cc(-c2n[nH]c(=S)n2Cc2ccccc2)cc(OC)c1OC` it was 3.29%. Regarding `O=C(O)C1CCCN1S(=O)(=O)c1ccc2c(c1)CCC2` (stereo unspecified), the inhibition was -0.82%. Regarding `COc1c(O)cc2oc(-c3ccc(O)c(O)c3)cc(=O)c2c1O`, the inhibition is 22%. With `O=C1CC(C(=O)O)NC(=S)N1` (stereo unspecified), the inhibition was -5.96%. In the case of `Cc1cccc(S(=O)(=O)N(C)C[C@H]2OCc3cnnn3CCCC(=O)N([C@@H](C)CO)C[C@H]2C)c1` it was -13.4%; in that of `Cc1ccc(C(=O)CN2C(=O)NC3(CCc4ccccc43)C2=O)c(C)c1` (stereo unspecified), -0.34%; in that of `O=C(NCc1cccnc1)c1cccnc1Sc1ccc(Cl)cc1`, -0.62%.

On to `Cc1c(C(=O)NCCCc2ccccc2)cccc1[N+](=O)[O-]`, for which the inhibition is 10%. As to `O=S(=O)(NCc1ccccc1Cl)c1cnc[nH]1`, the inhibition was 5.02%. For the compound `CCc1ccc(NC2Nc3cc(C)nn3S2)cc1` (stereo unspecified), the inhibition was 3.7%.

For `Cc1nc(Cl)cc(N/N=C/c2ccccc2)n1`, the inhibition is 39.2% (active).

On to `C[C@H]1Cn2cnc(C(=O)N[C@@H](Cc3c[nH]c4ccccc34)C(=O)OC(C)(C)C)c2C(=O)N1`, for which the inhibition was 7.22%. `Cc1cc(=O)oc2cc(NC(=O)C3CC(=O)N(Cc4ccccc4)C3)ccc12` (stereo unspecified): the inhibition is 19.6%. In the case of `O=C(CCn1c(=S)[nH]c2cc3c(cc2c1=O)OCO3)NCc1ccc(Cl)cc1` it was 20.7%; in that of `O=C(Nc1ccc2c(c1)nc1n2CCCCC1)c1cc(S(=O)(=O)N2CCOCC2)ccc1Cl`, -14.1%; in that of `COc1ccccc1C(=O)Nn1c(-c2cccs2)nc2ccccc2c1=O`, 17.9%. Take `CC(Sc1nc2cc(Cl)ccc2s1)C(=O)Nc1ccc2c(c1)OCO2` (stereo unspecified): the inhibition is 5.49%.

`O=C(Nc1cc(F)ccc1F)c1ccc2c(=O)n3c(nc2c1)CCC3`: the inhibition was 5.36%. In the case of `COC(=O)c1ccc(Nc2ncnc3sccc23)cc1` it was 8.09%; in that of `COc1ccc([C@H]2CC(=O)C=C(/C=C/c3ccccc3)C2)cc1`, 37.2% (active); in that of `O=C(O)CCn1c(O)c(C=C2N=c3ccccc3=N2)sc1=S`, 22.8%.

`CCOC(=O)c1c(C(C#N)C#N)cc(C)nc1C`: the inhibition is 34.7% (active). Turning to `Cc1cc2c(C)nc(N/N=C/c3ccccc3)nc2o1`, the inhibition is 28.5%. For the compound `CC1(C)CC(=O)C2=C(C1)N=C1SCCC(=O)N1C2c1ccc(C(F)(F)F)cc1` (stereo unspecified), the inhibition is 31% (active).

As for `COC(=O)C(C)N=Cc1ccccc1` (stereo unspecified), the inhibition is -1.89%.

In the case of `COc1ccccc1/C=C/C1=NC(=C\N(C)C)/C(=O)O1`, the inhibition was 32.5% (active).

Take `COc1ccc(/C=C(/NC(=O)c2ccco2)C(=O)Nc2ccc(C(C)=O)cc2)cc1`: the inhibition is 33.5% (active).

In the case of `O=C(Nc1ccc(Cl)cc1)c1cccc(OC(=S)N2CCOCC2)c1`, the inhibition is -5.96%. Take `COc1cc(OC)cc(C(=O)Nc2ccc(-c3nc4ccccc4o3)c(O)c2)c1`: the inhibition is 31.5% (active). Turning to `COCc1ccc(C(=O)N2CCc3c([nH]c4ccccc34)C2c2ccccn2)s1` (stereo unspecified), the inhibition was -1.89%.

`O=Cc1cn(CCOc2ccc(F)cc2)c2ccccc12`: the inhibition is 7.08%. For the compound `COc1ccc(-c2cc(=O)c3c(O)cc(O[C@@H]4O[C@H](CO[C@@H]5O[C@@H](C)[C@H](O)[C@@H](O)[C@H]5O)[C@@H](O)[C@H](O)[C@H]4O)cc3o2)cc1O`, the inhibition was 37.8% (active). As for `Cc1nc(-c2ccccc2)sc1C(=O)/C=C/c1ccccc1`, the inhibition was 31.8% (active). Turning to `c1ccc(-c2nnc3n2NC(c2ccc4c(c2)OCO4)S3)cc1` (stereo unspecified), the inhibition was 17.1%. With `O=C(N/C(=C\c1ccc([N+](=O)[O-])cc1)C(=O)N1CCOCC1)c1cccc(Br)c1`, the inhibition is 28.7%. As to `CN(CCO)c1ccc(/C=N/Nc2nncc3ccccc23)cc1`, the inhibition is 15.2%.

On to `Oc1ccc(C2Nc3cccc4cccc(c34)N2)cc1`, for which the inhibition was 32.9% (active).
